About 79,000 compounds went through this panel and 15% of them were active in at least one assay; those are over-represented in the sample as a whole. Calls of active or inactive are those of the source. Rule as the data show it: active = growth inhibition above about 70%; inactive = the rest.
How the values were obtained:
[1] = NCI Yeast Anticancer Drug Screen. Data for the rad52 strain (AID 147);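 also: 0% = growth of vehicle-treated control cultures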; details: S. cerevisiae rad52 mutant growth inhibition, hits give high values
How it was run: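 Yeast strain carrying a DNA damage repair alteration was exposed to test compounds. Growth inhibition was measured relative to vehicle-treated controls.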

[2] = NCI Yeast Anticancer Drug Screen. Data for the wt1 strain (AID 149);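 also: 0% = growth of vehicle-treated wt1 cultures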; details: S. cerevisiae wt1 strain (SPY 50644) growth inhibition, hits give high values
How it was run: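 Compounds are added to wt1 yeast cultures. Growth is then measured. Inhibition is expressed relative to vehicle-treated controls.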

[3] = NCI Yeast Anticancer Drug Screen. Data for the rad50EPP+ strain (AID 151);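 also: 0% = growth of vehicle-treated control cultures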; details: S. cerevisiae rad50 mutant strain, hits give high values
How it was run: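 Yeast strain carrying rad50 alteration (rad50EPP+) exposed to compounds; growth inhibition measured relative to vehicle-treated controls.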

[4] = NCI Yeast Anticancer Drug Screen. Data for the mgt1 strain (AID 153); details: S. cerevisiae mgt1 mutant growth inhibition, hits give high values
How it was run: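 Yeast mgt1 strain (DNA repair/cell-cycle alteration panel) exposed to compounds; growth inhibition measured relative to vehicle-treated controls.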

[5] = NCI Yeast Anticancer Drug Screen. Data for the rad50 strain (AID 155);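 also: 0% = growth of vehicle-only cultures of the same strain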; details: S. cerevisiae rad50 strain growth inhibition, hits give high values
How it was run: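 Inhibition values express reduced yeast growth in compound-treated cultures relative to vehicle-treated controls.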

[6] = NCI Yeast Anticancer Drug Screen. Data for the mec2-1 strain (AID 157); details: S. cerevisiae mec2-1 strain, hits give high values
How it was run: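 mec2-1 yeast strain, carrying an alteration in DNA damage repair or cell cycle control, was exposed to compounds; growth inhibition was measured relative to vehicle-treated controls.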

[7] = NCI Yeast Anticancer Drug Screen. Data for the rad14 strain (AID 159);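 also: 0% = growth of vehicle-treated control cultures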; details: S. cerevisiae rad14 strain growth inhibition, hits give high values
How it was run: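 A mutant yeast strain defective in DNA damage repair is treated with compound; inhibition of its growth is scored against untreated, vehicle-exposed cultures.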

[8] = NCI Yeast Anticancer Drug Screen. Data for the sgs1 mgt1 strain (AID 161);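 also: 0% = growth of cultures given vehicle only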; details: S. cerevisiae sgs1 mgt1 strain, hits give high values
How it was run: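 This yeast growth screen uses a strain with defined DNA-repair lesions; compound-treated growth is compared with vehicle-treated growth.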

[9] = NCI Yeast Anticancer Drug Screen. Data for the CLN2oe strain (AID 163);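 also: 0% = growth of vehicle-only control cultures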; details: S. cerevisiae CLN2oe strain, hits give high values
How it was run: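 Yeast cells carrying a defined cell-cycle control alteration were exposed to test compounds. Growth inhibition was scored against vehicle-treated control cultures.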

[10] = NCI Yeast Anticancer Drug Screen. Data for the cln2 rad14 strain (AID 165);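 also: 0% = growth equal to vehicle treated cultures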; details: S. cerevisiae cln2 rad14 strain, hits give high values
How it was run: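 Yeast carrying cln2 and rad14 alterations (cell cycle control and DNA damage repair) were exposed to compounds. Growth inhibition was measured against vehicle-treated controls.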

[11] = NCI Yeast Anticancer Drug Screen. Data for the bub3 strain (AID 167); details: S. cerevisiae bub3 mutant strain, hits give high values
How it was run: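 Steps: expose the mutant yeast strain to compound; grow alongside vehicle-treated cultures; measure growth; express inhibition against the vehicle cultures.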

[12] = NCI Yeast Anticancer Drug Screen. Data for the wt2 strain (AID 169);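 also: 0% = growth of vehicle-treated yeast cultures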; details: S. cerevisiae wt2 strain growth inhibition, hits give high values
How it was run: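 Yeast cells were exposed to test compounds, and growth inhibition was measured relative to vehicle-treated controls.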

[13] = NCI Yeast Anticancer Drug Screen. Data for the mlh1 strain (AID 171);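 also: 0% = growth of vehicle-treated control cultures of the same strain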; details: S. cerevisiae mlh1 strain growth inhibition, hits give high values
How it was run: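 Yeast carrying a defined genetic alteration in DNA damage repair or cell cycle control were exposed to test compounds. Growth inhibition was measured relative to vehicle-treated controls.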

[14] = NCI Yeast Anticancer Drug Screen. Data for the sgs1 strain (AID 173);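 also: 0% = growth of vehicle-only control cultures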; details: S. cerevisiae sgs1 mutant, hits give high values
How it was run: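 Yeast mutant strains carrying defined defects in DNA damage repair or cell cycle control were exposed to test compounds. Growth inhibition was scored against vehicle-treated controls.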

[15] = NCI Yeast Anticancer Drug Screen. Data for the mlh1 rad18 strain (AID 175); details: S. cerevisiae mlh1 rad18 strain growth inhibition, hits give high values
How it was run: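 Growth inhibition of the yeast strain was measured after compound exposure and expressed relative to vehicle-treated controls. The strain carries defined defects in DNA damage repair.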

[16] = NCI Yeast Anticancer Drug Screen. Data for the rad18 strain (AID 177); details: S. cerevisiae rad18 mutant growth inhibition, hits give high values
How it was run: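 Yeast carrying a defined DNA damage repair alteration were exposed to compounds. Growth inhibition was expressed relative to vehicle-treated controls.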

[17] = at 5.0 µM (retest, dose inferred, filed as 0.5)
[18] = at 50.0 µM (retest, dose inferred, filed as 5.0)

Measured: growth inhibition

O=C(c1ccc(Cl)cc1Cl)C(Cl)Cl
active: [1]; at 33.0 µM 74% | [1]; at 100.0 µM 98% | [2]; at 100.0 µM 98% | [3]; at 33.0 µM 94% | [3]; at 100.0 µM 96% | [4]; at 100.0 µM 99% | [5]; at 33.0 µM 79% | [5]; [18] 84% | [5]; at 50.0 µM 83.8% | [5]; at 100.0 µM 98% | [6]; at 33.0 µM 81% | [6]; [18] 82% | [6]; at 50.0 µM 85.5% | [6]; at 100.0 µM 98% | [7]; at 100.0 µM 98% | [8]; [18] 99% | [8]; at 50.0 µM 83.8% | [9]; at 100.0 µM 98% | [10]; [18] 98% | [11]; at 33.0 µM 80% | [11]; [18] 96% | [11]; at 50.0 µM 88.8% | [11]; at 100.0 µM 97% | [12]; at 33.0 µM 71% | [12]; at 100.0 µM 98% | [13]; at 33.0 µM 83% | [13]; at 100.0 µM 99% | [14]; at 33.0 µM 80% | [14]; at 100.0 µM 98% | [15]; [18] 75% | [15]; at 50.0 µM 88.5% | [16]; at 33.0 µM 76% | [16]; at 100.0 µM 98%
inactive: [1]; at 1.2 µM 4% | [1]; at 3.7 µM 0% | [1]; at 11.0 µM 14% | [2]; at 1.2 µM -1% | [2]; at 3.7 µM -6% | [2]; at 11.0 µM 3% | [2]; at 33.0 µM 56% | [3]; at 1.2 µM 40% | [3]; at 3.7 µM 53% | [3]; at 11.0 µM 65% | [4]; at 1.2 µM -21% | [4]; at 3.7 µM -34% | [4]; at 11.0 µM -13% | [4]; at 33.0 µM 68% | [5]; at 1.2 µM 11% | [5]; at 3.7 µM 11% | [5]; [17] 46% | [5]; at 11.0 µM 13% | [6]; at 1.2 µM -22% | [6]; at 3.7 µM -24% | [6]; [17] 40% | [6]; at 11.0 µM -9% | [7]; at 1.2 µM -17% | [7]; at 3.7 µM -25% | [7]; at 11.0 µM -15% | [7]; at 33.0 µM 53% | [8]; [17] 13% | [9]; at 1.2 µM -11% | [9]; at 3.7 µM -8% | [9]; at 11.0 µM -13% | [9]; at 33.0 µM 18% | [10]; [17] 68% | [10]; at 50.0 µM 53.6% | [11]; at 1.2 µM -20% | [11]; at 3.7 µM -11% | [11]; [17] -4% | [11]; at 11.0 µM 3% | [12]; at 1.2 µM -8% | [12]; at 3.7 µM -7% | [12]; at 11.0 µM 16% | [13]; at 1.2 µM -10% | [13]; at 3.7 µM 3% | [13]; at 11.0 µM 20% | [14]; at 1.2 µM -14% | [14]; at 3.7 µM -14% | [14]; at 11.0 µM 14% | [15]; [17] 34% | [16]; at 1.2 µM -30% | [16]; at 3.7 µM -34% | [16]; at 11.0 µM -1%

From PubChem BioAssay (NCI)
